Laboratory results published in PubChem BioAssay AID1645872 (National Center for Advancing Translational Sciences (NCATS), 2021).
Results filed as inconclusive are left out. Active and inactive are the calls of the source. Calls follow the shape of the dose curve; as a rule, active = well fitted inhibition curve with a large enough effect; inconclusive = small, poorly fitted or top-dose-only effect; inactive = flat fitted curve, though single readings scatter.

Target: Papain (Carica papaya) (UniProt P00784)
Sequence (P00784 whole entry, looked up): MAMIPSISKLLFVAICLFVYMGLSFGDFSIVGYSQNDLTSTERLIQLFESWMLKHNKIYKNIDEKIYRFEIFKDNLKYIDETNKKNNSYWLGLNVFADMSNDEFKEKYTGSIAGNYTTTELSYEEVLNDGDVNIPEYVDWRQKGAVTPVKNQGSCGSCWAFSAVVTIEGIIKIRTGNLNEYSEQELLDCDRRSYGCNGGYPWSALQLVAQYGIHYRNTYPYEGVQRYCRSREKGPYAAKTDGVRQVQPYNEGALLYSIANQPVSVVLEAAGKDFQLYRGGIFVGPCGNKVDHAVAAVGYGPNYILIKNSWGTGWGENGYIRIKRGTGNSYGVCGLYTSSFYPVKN
Experiment: Confirmatory qHTS assay for inhibitors of the protease papain
Conditions: papain Z-FR-AMC cleavage, fluorescence
From the text: Principal Investigator: Sam Michael National Center for Advancing Translational Sciences, National Institutes of Health, Rockville, MD Current high-throughput screening (HTS) assay validation is often a manual process, though this can be enhanced by design-of-experiment approaches. An artificial intelligence-driven (AI/ML) assay optimization was developed as part of the NCATS A Specialized Platform for Innovative Research Exploration (ASPIRE) Initiative to accelerate preclinical drug discovery. We describe the development of an autonomous Cloud-based computational driven assay optimization system using the Kebotix adaptive optimization algorithm. […]
PROTOCOL TABLE SEQUENCE No. (e.g., 1, 2, 3, etc.); PARAMETER (e.g., Cells, Incubation, Reagent, etc.); VALUE and DESCRIPTION. 1; Reagent; 3 uL; 4/3x Enzyme solution (working concentration of 5 nM) or 3 uL buffer 2; Compounds; 17 nL; library compounds and controls (working concentration of 169 nM - […]) 3; Time; 15 min; room temperature incubation 4; Reagent; 1 uL; 4x 2 uM Z-FR-AMC substrate 5; Centrifugation; 1000 rpm; 15 sec centrigure 6; Detection; Fluorescence Read 1; ViewLux plate reader 7; Time; 10 min; room temperature incubation 8; Detection; Fluorescence Read 2; ViewLux plate reader NOTES (numbers refer to Sequence numbers above; values are from representative experiments) 1; Dispense 3 uL of [4/3x] […]

Cc1ccc(S(=O)(=O)N[C@@H](CCCCN)C(=O)CCl)cc1
Potency: 647 nM (active)
